Assay results reported in PubChem BioAssay (NCATS).
Records with an inconclusive call do not appear. Unmarked numbers belong to inactive results. The source made the active and inactive calls. Calls come from the whole dose curve; as a rule, active = well fitted inhibition curve with a large enough effect; inconclusive = small, poorly fitted or top-dose-only effect; inactive = flat fitted curve, though single readings scatter.
% is set by controls: 0 for no effect and ±100 for the full control effect; potency is the fitted concentration of half-maximal effect.

Each compound was assayed on MCC-26 (assay: qHTS assay to identify novel small-molecules to repurpose for Merkel cell carcinoma treatment (AID 1296009; note: nearly all actives have a fitted effect of over 60% in size)). Conditions: MCC and control cell lines, CellTiter-Glo viability, 72 h; series mostly up to 46 µM; activity change, negative = cytotoxicity: at the top concentration.
Description: MCC is a rare and aggressive neuroendocrine skin cancer with limited treatment options. Approximately 80% of MCCs have the Merkel cell polyomavirus (MCPyV) DNA integrated into the host genome (virus-positive: VP-MCC) and viral oncogenes drive oncogenesis. The remaining MCCs are virus-negative (VN-MCC) and are caused by UV mutagenesis. To identify novel treatments for VP-MCC and/or VN-MCC we screened three VP-MCC cell lines (WAGA, MKL-1, MKL-2), three VN-MCC cell lines (MCC-13, MCC-26, UISO), and four immortalized, non-transformed control cell lines (HaCaT, HEK293T, CRL7250, NIH-3T3) against ~2,400 compounds in the NCGC Pharmaceutical Collection (NPC) and ~1,900 compounds in the Mechanism Interrogation PlatE (MiPE). Using cell viability as a readout (CellTiter-Glo assay) we found both overlapping and distinct drugs that can be repurposed for the treatment of VP-MCC and VN-MCC.
A high-throughput screen was conducted in 1536-well white flat bottom plates (Corning) on a Kalypsys robotic system. Cell lines WAGA, MKL-1, MKL-2, MCC-13, MCC-26, UISO, HaCaT, HEK293T, CRL7250, and NIH-3T3 were screened against 2 small molecule annotated drug libraries NPC and MIPE in dose response (8 and 11 pt. respectively) measuring cell viability after 72 hours of incubation. […] A 1,536 pintool (Kalypsys) was used to transfer 23 nL of compound in DMSO to the 1,536-well assay plates. After 72 hr incubation at 37 degree celsius, 2.5 uL of CellTiter-Glo (Promega) was dispensed into each well using a BiorapTR. Plates were incubated at room temperature for 10 min, transferred to a ViewLux (PerkinElmer) and the luminescence was recorded using an exposure time of 2 seconds. Relative luminescence units (RLUs) were normalized to in-plate controls (no cells as a positive (cytotoxicity) control, DMSO as negative control) and the normalized data was processed using NCATS in-house software.
With `NCCC(O)(P(=O)(O)O)P(=O)(O)O` the “activity change, negative = cytotoxicity” value was 4.24%. For `CCN(CCCc1ccccc1)CCCc1ccccc1`, the “activity change, negative = cytotoxicity” value was 3.54%. In the case of `COc1cccc2c1C(=O)c1c(O)c3c(c(O)c1C2=O)C[C@@](O)(C(=O)CO)C[C@@H]3O[C@H]1C[C@H](N)[C@H](O)[C@H](C)O1`, the Potency is reported as 2.11 µM (active). In the case of `Cc1cc(=O)n(-c2ccccc2)n1C`, the “activity change, negative = cytotoxicity” value is reported as 2.4%. In the case of `CC(=O)Oc1ccc(C(=C2CCCCC2)c2ccc(OC(C)=O)cc2)cc1`, the “activity change, negative = cytotoxicity” value is reported as 9.44%. For `NC[C@H]1O[C@H](O[C@H]2[C@H](O)[C@@H](O[C@H]3O[C@H](CO)[C@@H](O)[C@H](N)[C@H]3O)[C@H](N)C[C@@H]2N)[C@H](N)[C@@H](O)[C@@H]1O`, the “activity change, negative = cytotoxicity” value was 6.34% [at 16.1 µM]. With `OC(CCN1CCCCC1)(c1ccccc1)c1ccccc1` the “activity change, negative = cytotoxicity” value was -13.3%. For `CN=C(NC#N)NCCSCc1csc(N=C(N)N)n1`, the “activity change, negative = cytotoxicity” value was 5.43%. For `CC(C)(Oc1ccc(Cl)cc1)C(=O)O`, the “activity change, negative = cytotoxicity” value was -1.47%. For `O=C1OCCN1/N=C/c1ccc([N+](=O)[O-])o1`, the “activity change, negative = cytotoxicity” value was 7.6%. For `CN=C(NC#N)Nc1ccc(C2=NNC(=O)CC2C)cc1` (stereo not given), the “activity change, negative = cytotoxicity” value was -8.21%. `CC(C)N=C(N)/N=C(\N)Nc1ccc(Cl)cc1` was tested, and the “activity change, negative = cytotoxicity” value was -13.7%. `CCOc1ccc(Cc2nccc3cc(OCC)c(OCC)cc23)cc1OCC` was tested, and the “activity change, negative = cytotoxicity” value was -22.8%. With `Clc1ccc2c(c1)CCc1cccnc1C2=C1CCNCC1` the “activity change, negative = cytotoxicity” value was -7.61%. For `CC[C@@H](CO)NCCN[C@@H](CC)CO`, the “activity change, negative = cytotoxicity” value was 9.99%. In the case of `O=c1[nH]c(=O)n([C@H]2CCCO2)cc1F`, the “activity change, negative = cytotoxicity” value is reported as -12.1%. In the case of `O=S1(=O)c2cccc3cccc(c23)N1CCCN1CCN(c2ccc(F)cc2)CC1`, the “activity change, negative = cytotoxicity” value is reported as -7.9%. With `CCN(CC)C(=O)/C(C#N)=C/c1cc(O)c(O)c([N+](=O)[O-])c1` the “activity change, negative = cytotoxicity” value was -1.44%. In the case of `CCC(C(=O)OCCN(CC)CC)c1ccccc1` (stereo not given), the “activity change, negative = cytotoxicity” value is reported as 7.73%. In the case of `Cc1ccc(C(=O)C(C)CN2CCCCC2)cc1` (stereo not given), the “activity change, negative = cytotoxicity” value is reported as 0.659%. In the case of `CC/C(=C(/CC)c1ccc(O)cc1)c1ccc(O)cc1`, the “activity change, negative = cytotoxicity” value is reported as -4.85%. For `Nc1ccc(C(=O)O)cc1`, the “activity change, negative = cytotoxicity” value was 7.27%. In the case of `CC(=O)Oc1ccc(C(c2ccc(OC(C)=O)cc2)c2ccccn2)cc1`, the “activity change, negative = cytotoxicity” value is reported as -2.05%. For `CC(Cc1cccc(C(F)(F)F)c1)NCCOC(=O)c1ccccc1` (stereo not given), the “activity change, negative = cytotoxicity” value was 2.3%. With `CN1CCN(CCCN2c3ccccc3Sc3ccc(S(=O)(=O)N(C)C)cc32)CC1` the “activity change, negative = cytotoxicity” value was -6.78%. `C/C=C(/C(=C/C)c1ccc(O)cc1)c1ccc(O)cc1` was tested, and the “activity change, negative = cytotoxicity” value was -9.48%. With `CCCSS/C(CCO)=C(\C)N(C=O)Cc1cnc(C)nc1N` the Potency was 26.6 µM (active). `CCCOC(C(=O)OC1CCN(C)CC1)(c1ccccc1)c1ccccc1` was tested, and the “activity change, negative = cytotoxicity” value was -6.43%. `Cc1c(N(C)CS(=O)(=O)O)c(=O)n(-c2ccccc2)n1C` was tested, and the “activity change, negative = cytotoxicity” value was 0.257%. For `O=C(N/N=C/c1ccccc1O)c1ccncc1`, the Potency was 9.44 µM (active). For `CC1(C)O[C@@H]2C[C@H]3[C@@H]4C[C@H](F)C5=CC(=O)CC[C@]5(C)[C@H]4[C@@H](O)C[C@]3(C)[C@]2(C(=O)CO)O1`, the “activity change, negative = cytotoxicity” value was -2.94%. In the case of `O=C(Nc1ccc(Oc2ccc(Cl)cc2)c(Cl)c1)c1cc(I)cc(I)c1O`, the “activity change, negative = cytotoxicity” value is reported as 4.46%. For `C=CCc1ccc(O)c(OC)c1`, the “activity change, negative = cytotoxicity” value was 12.1%. With `C=C(CC)C(=O)c1ccc(OCC(=O)O)c(Cl)c1Cl` the “activity change, negative = cytotoxicity” value was 9.2%. `CC(C)=CCC1C(=O)N(c2ccccc2)N(c2ccccc2)C1=O` was tested, and the “activity change, negative = cytotoxicity” value was -7.81%. With `N[C@H](Cc1c[nH]c2ccccc12)C(=O)O` the “activity change, negative = cytotoxicity” value was 9.22%. With `CN1[C@@H]2CC[C@H]1CC(OC(=O)c1c[nH]c3ccccc13)C2` (stereo not given in full) the “activity change, negative = cytotoxicity” value was 8.79%. `Oc1c(I)cc(I)c2cccnc12` was tested, and the “activity change, negative = cytotoxicity” value was -4.04%. In the case of `CC(=O)Nc1c(I)cc(I)c(C(=O)O)c1I`, the “activity change, negative = cytotoxicity” value is reported as 5.22%. For `CC(C)COC(=O)c1ccc(N)cc1`, the “activity change, negative = cytotoxicity” value was 6.31%.
